From the supplement of paper PMC9950053
Structures can show the parent of a compound that is named as a salt.

What follows are compounds tested on Danio rerio larvae (5 dpf) (assay: combined optomotor response (time in upper well half, down vs up moving lines, periods 7-14) minus DMSO control (percentage points); higher = stronger optomotor response than DMSO larvae). Conditions: 10 µM; exposure time: 3 h pre-incubation + 3 h imaging.
Protocol: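 Wild-type 5 dpf zebrafish larvae (n=48 per drug, 96-well plates, 28.5 °C) were exposed to Tocris FDA-approved library compounds at 10 µM (0.1% DMSO) for 3 h before and 3 h during imaging. Images were taken every 6 s during visual and acoustic stimuli, and larvae were tracked with Z-LaP Tracker. Each measure is the treated-group mean minus the DMSO control mean (n=844), in percentage points. This mapping covers compounds with 5-character plate codes.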

Row | Compound | combined optomotor response
1 | COc1ccc(C(CN(C)C)C2(O)CCCCC2)cc1 (stereo unspecified) [Venlafaxine hydrochloride] | -1.24
